# Shown are actives, neighbours in structure and some others; about 12% of the full set was active somewhere.
# Sfp PPTase inh: blocks B. subtilis Sfp PPTase activity | Q9F4F7 | Potency, µM, hits mostly inhibitors | Biochemical Sfp PPTase activity, qHTS | hit rate 3.5% among 310,000;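 also: the enzyme is Sfp with the accession as filed and its product quenches rhodamine fluorescence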
#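 Sfp 15 nM + cpd, 15 min RT; start w/ rhodamine-CoA 5 uM, BHQ-2-YbbR 12.5 uM (final); 50 mM Hepes pH 7.6, 10 mM MgCl2, 0.01% NP-40, 0.01% BSA; read 525/598 nm at 0 and 30 min.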
# HP1b chromo inh: HP1-beta chromodomain-methylated histone interaction inhibition; AlphaScreen HP1-beta / biotin-H3K9me3 peptide binding; P83916; Potency, µM (titrated, usually from 114 µM), most hits filed as inhibitors; hit rate 0.56% among 390,000; also: nearly all actives have a fitted effect of over 70% in size
# Target sequence (P83916 whole entry, looked up): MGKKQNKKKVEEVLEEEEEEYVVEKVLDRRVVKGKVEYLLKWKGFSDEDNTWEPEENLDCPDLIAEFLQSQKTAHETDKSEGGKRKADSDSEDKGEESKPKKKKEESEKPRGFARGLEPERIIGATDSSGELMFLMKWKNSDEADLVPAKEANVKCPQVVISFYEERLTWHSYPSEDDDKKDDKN
#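 HP1-beta protein (50 nM final) preincubated 30 min at room temperature with biotinylated H3(1-18)K9me3 peptide (50 nM) in PBS pH 7.4, 0.01% Tween-20, then compound added for 30 min. AlphaScreen streptavidin donor/nickel chelate acceptor beads (10 ug/mL final), 30 min dark, luminescence read.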
# G9a inh: inhibitors of human histone lysine methyltransferase G9a. Q96KQ7. G9a H3K9 monomethylation, AlphaScreen, 2 h. Potency, µM (titrated, usually from 102 µM), most hits filed as inhibitors. hit rate 8.8% among 350,000. AID 504332; also: nearly all actives have a fitted effect of over 75% in size
# Target sequence (Q96KQ7 913-1193 limits assumed): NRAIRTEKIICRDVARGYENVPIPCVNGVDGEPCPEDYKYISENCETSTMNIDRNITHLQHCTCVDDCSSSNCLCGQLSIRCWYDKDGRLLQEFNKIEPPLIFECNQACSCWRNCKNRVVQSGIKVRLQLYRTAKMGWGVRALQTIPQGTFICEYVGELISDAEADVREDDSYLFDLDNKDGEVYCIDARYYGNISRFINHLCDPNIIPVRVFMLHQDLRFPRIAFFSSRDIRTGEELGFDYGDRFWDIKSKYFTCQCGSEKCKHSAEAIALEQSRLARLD
#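 AlphaScreen read-out: biotin-H3K9 peptide (500 nM) methylation by 20 nM enzyme with 20 uM SAM, 2 h at room temperature after 15 min compound preincubation; anti-monomethyl H3K9 antibody plus donor/acceptor beads, 10 min dark.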
# BAZ2B block: blocks human BAZ2B | Potency, µM (doses to about 114 µM), usual class: inhibitors | AID 504333 | Q9UIF8 | hit rate 4.4% among 360,000 | AlphaScreen BAZ2B-H3K14Ac peptide displacement; also: nearly all actives have a fitted effect of over 60% in size
#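 Compounds, titrated to a top concentration of 110 uM, were incubated 30 min at room temperature with preformed BAZ2B/acetyl-K14 H3 peptide complex (50 nM each). Proximity signal was measured by AlphaScreen after 20 min with beads.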
# JMJD2A Tudor: blocks the human JMJD2A Tudor domain. O75164. AlphaScreen JMJD2A-Tudor / H3K4me3 peptide binding. Potency, µM (highest dose often 114 µM), usual class: inhibitors. hit rate 4.4% among 390,000. AID 504339; also: nearly all actives have a fitted effect of over 50% in size
# L3MBTL1 inh: blocks human L3MBTL1. Q9Y468. hit rate 0.66% among 230,000. AID 485360. Potency, µM (titrated, usually from 57.1 µM), actives largely listed as inhibitors. AlphaScreen L3MBTL1–H3K9me1 peptide binding; also: nearly all actives have a fitted effect of over 60% in size
#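 AlphaScreen assay: L3MBTL1 (50 nM final) was preincubated 30 min at room temperature with biotinylated H3(1-15)K9me1 peptide (75 nM final), then 30 min with library compounds; streptavidin donor and nickel chelate acceptor beads (10 ug/mL final) added, 30 min dark.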
# A number is an active result; n = inactive; u = inconclusive; x = no result given; ! = not active in a repeat; [ ] = another dose, or the depositor's remark. Calls follow the shape of the dose curve; as a rule, active = well fitted curve in the direction sought with a large enough effect; inconclusive = small, poorly fitted or top-dose-only effect, or another doubt; inactive = no such curve, though single readings can be large; an effect the other way counts as inactive or inconclusive.
SMILES,Sfp PPTase inh,HP1b chromo inh,G9a inh,BAZ2B block,JMJD2A Tudor,L3MBTL1 inh
CCOC(=O)c1c(C)n(Cc2ccc(F)cc2)c2ccc(O)cc12,22µM,n,n[12.7 µM],n,u,n
O=C(CC1NCCC[C@H]1O)Cn1cnc2cc(Br)c(Cl)cc2c1=O (stereo partly specified),u,x,n[12.7 µM],x,x,x
C#CCOC(C(=O)OCCN(C)C)(c1ccccc1)c1ccccc1,n,x,n[12.7 µM],x,x,x
CCCCN(CC)c1c([N+](=O)[O-])cc(C(F)(F)F)cc1[N+](=O)[O-],n,x,x,x,x,x
COC(=O)C1=C(c2ccc3ccccc3c2)C[C@@H]2CC[C@H]1N2C(=O)NCc1ccco1,x,n,n[0.501 µM],50µM,u,n
CCOc1ccc(NCc2cccn2-c2nnc(N3CCC(C(=O)NCC(C)c4ccccc4)CC3)s2)cc1 (stereo unspecified),x,n,u,n,u,x
O=C(NC1(C(F)(F)F)Oc2ccccc2O1)N1CCC2(CC1)OCCO2,n,u,1.8µM,n,45µM,u
CCn1cc(C(=O)NCCc2ccc(OC)c(OC)c2)c(=O)c2cc(S(=O)(=O)N(C)C3CCCCC3)ccc21,x,n,u,x,n,x
Ic1ccccc1CN[C@@H]1C2CCN(CC2)[C@@H]1C(c1ccccc1)c1ccccc1,x,u,1.6µM,40µM,18µM,n
O=C1C(I)=CC(=C(c2cc(I)c(O)c(I)c2)c2ccccc2C(=O)O)C=C1I,32µM,x,u,x,x,x
CP(=O)(O)C1=CCNCC1,n,x,n,x,x,x
CSc1ccc(CN2CCN(Cc3ccccc3Cl)CC2)cc1,22µM,u,4.5µM,18µM,5µM,n
COC(=O)[C@@H]1C[C@@]2(O)[C@@H](O)[C@@H](O)[C@@H](O)C[C@H]2N1Cc1cccnc1,n,x,x,x,x,x
O=C(O)CN1C(=O)CN=C(c2ccccn2)c2cc(Cl)ccc21,50.1µM,n,n,50.1µM,25.1µM,n
CC(C)(C)c1o[nH]c(=O)c1C[C@H](N)C(=O)O,n,x,x,x,x,x
CC1(C)CC(=O)C=C(NCCN2CCN(C(=O)Cc3ccc(Cl)cc3)CC2)C1,n,n,70.8µM,n,n,n
C/C(=C\c1ccc(N(C)C)cc1)[N+](=O)[O-],n,n,u,n,n,n
O=c1[nH]c(=O)n(Cc2ccccc2)c(O)c1/C=C1\C=Nc2ccccc21,u,n,n,n,n,n
C/C(CC(c1ccccc1)c1c(O)c2ccccc2oc1=O)=N\Nc1ccc([N+](=O)[O-])cc1[N+](=O)[O-] (stereo unspecified),n,u,14µM,35µM,35µM,x
Nc1nc(N)c2nc(CNc3ccc(C(=O)NC(CCC(=O)O)C(=O)O)cc3)cnc2n1 (stereo unspecified),n,x,2.67µM!,n,x,n
COC(=O)C1C=C2c3cccc4[nH]cc(c34)CC2N(C)C1 (stereo unspecified),u,x,u,40µM,x,x
CCOP(=O)(Cc1cc(C(C)=O)c(C)o1)OCC,u,n,8.9µM,n,n,n
O=C(Cc1ccccc1)N1CCN(Cc2cccnc2)CC1,79µM,n,6.3µM,32µM,4.5µM,x
CCCCC/C=C\C/C=C\C/C=C\C/C=C\CCCC(=O)NC1CC1,n,x,n,x,x,x
COc1cccc(C(=O)Nc2ccc3nc(SCC(=O)N(C)c4ccccc4)sc3c2)c1,x,n,n,n,n,x
SMILES,Sfp PPTase inh,HP1b chromo inh,G9a inh,BAZ2B block,JMJD2A Tudor,L3MBTL1 inh
CCc1ccc(CN2CCN(Cc3cc(Br)ccc3O)CC2)cc1,u,25µM,25µM,45µM,22µM,x
COC1CC(=C(c2cccs2)c2cccs2)C[N+](C)(C)C1 (stereo unspecified),n,x,n[12.7 µM],x,x,x
Cc1ccc(-n2ncc(C(=O)N3CCN(c4ccc(Cl)cc4)CC3)c2C2CCN(C(=O)OC(C)(C)C)CC2)c(C)c1,x,n,u,n,u,x
CCCCn1c(O)c(/C=N/NC(=O)c2ccncc2)c(=O)[nH]c1=S,n,n,n,79.4µM,n,n
C/C=C(\C)C(=O)OC1C(C)=C2C(C1OC(=O)CCCCC)C(C)(OC(C)=O)CC(OC(=O)CCC)C1(O)C2OC(=O)C1(C)O (stereo unspecified),n,x,u,56µM,x,x
Cc1c(C=O)c2ccccc2n1Cc1ccccc1,n,n,x,n,n,n
Cc1ccc2c(c1)=C/C(=C\c1c(O)[nH]c(=S)[nH]c1=O)C(=O)N=2,7.1µM,x,3.5µM,u,x,n
CCCCN1CCS(=O)(=O)N(Cc2ccccc2Br)CC(C(=O)OC)C1 (stereo unspecified),x,n,x,x,n,n
CCc1ccc(C(=O)NN(C(=O)c2cc(C)cc(C)c2)C(C)(C)C)cc1,n,x,x,x,x,x
